# Columns and labels:
# Conditions in all cases: concentration: 1 μM, replicates: in singlicate; n = 1
# [1] = test system: PIK3C2G
# [2] = test system: PIK3CA
# [3] = test system: PIK3CB
# [4] = test system: PIK3CD
# [5] = test system: PIK3CG
# [6] = test system: T1, PIK4CB
# T1 construct: gene PI4KB
# [7] = test system: PIKFYVE
# [8] = test system: PIM1
# [9] = test system: PIM2
# [10] = test system: PIM3
# 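Also: KINOMEscan kinase panel screen.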
SMILES,%Inh [1] [%],%Inh [2] [%],%Inh [3] [%],%Inh [4] [%],%Inh [5] [%],%Inh [6] [%],%Inh [7] [%],%Inh [8] [%],%Inh [9] [%],%Inh [10] [%]
COc1cc(Nc2ccnc3cc(-c4ccncc4)ccc23)cc(OC)c1OC.Cl [GW494610],0,0,0,0,0,0,0,11,0,0
COc1cccc(-c2nc(-c3ccccc3)[nH]c2-c2ccncc2)c1 [SB-610250],0,0,0,0,0,13,63,1,0,0
CN1CCN(Cc2ccc(NC(=O)Nc3ccc(N(C)c4ccnc(Nc5ccc(CS(C)(=O)=O)cc5)n4)cc3)cc2)CC1.Cl [GW827654],6,0,16,0,26,30,7,0,0,45
c1ccc(Oc2ccc(Nc3ccnc4cc(-c5ccc(CN6CCCCC6)o5)ccc34)cc2)nc1 [GW567143],0,0,0,0,0,0,0,0,0,0
CCn1cnc2c(NCc3ccccc3)ncnc21 [SKF-96418],0,0,0,0,0,4,23,21,0,0
Cc1cc(-c2c(-c3ccc(F)cc3)ncn2CCCN2CCOCC2)nc(N)n1 [SB-222517],20,23,0,0,36,46,0,11,26,15
COc1cccc(NC(=O)NCCNc2ccnc(Nc3ccc(F)cc3)n2)c1 [GSK1379879],10,0,0,0,0,0,8,13,0,0
O=C(Nc1n[nH]c2cc(-c3cccs3)ccc12)C1CC1 [SB-731284],1,3,35,0,27,0,9,0,0,0
Cc1ccc(NC(=O)c2ccnc(N3CCCCC3)c2)cc1-c1ccc(C(=O)NCC2CC2)cc1 [GW775610],0,0,0,0,36,8,24,0,0,0
COc1cccc(C2=C(Nc3cccc(O)c3)C(=O)NC2=O)c1 [SB-390771],0,0,0,0,0,10,0,26,0,0
Cc1cc(-c2ccnc(Nc3cccc(C#N)c3)n2)cc(C)c1O [GSK1440913],24,1,0,47,67,97,90,0,0,0
O=C(Nc1n[nH]c2nc(-c3ccccc3)ccc12)C1CC1 [SB-708999],9,11,0,41,5,0,28,0,16,0
CC(C)(C)c1ccc(C(=O)Nc2cn3cc(-n4ccnc4)ccc3n2)cc1,32,0,3,0,4,2,5,7,0,0
Cl.O=C(Nc1ccc(Oc2ccc3[nH]c(NC(=O)c4ccco4)nc3c2)cc1)Nc1cc(C(F)(F)F)ccc1F [GW683134],0,100,0,8,99.9,18,0,0,0,0
COC(=O)Nc1nc2ccc(Oc3ccc(CC(=O)Nc4cc(C(F)(F)F)ccc4F)cc3)cc2[nH]1 [GW680903],0,0,0,0,0,0,5,19,0,0
COC(=O)Nc1nc2ccc(Oc3ccc(NC(=O)Nc4cc(C(F)(F)F)ccc4F)cc3)cc2[nH]1.Cl [GW654607],0,0,17,0,3,0,0,0,0,0
Nc1ncc(-c2cn[nH]c2)c2scc(-c3ccc4c(c3)CCN4C(=O)Cc3ccccc3)c12 [GSK2593067],0,0,0,5,0,25,0,0,0,0

SMILES,%Inh [1] [%],%Inh [2] [%],%Inh [3] [%],%Inh [4] [%],%Inh [5] [%],%Inh [6] [%],%Inh [7] [%],%Inh [8] [%],%Inh [9] [%],%Inh [10] [%]
COc1cccc2c(-c3ccncc3)c(-c3ccc(F)cc3)nn12 [GW468513],0,0,0,11,0,0,0,9,0,0
Nc1ncnc2scc(-c3ccc(NC(=O)Cc4cc(F)ccc4F)cc3)c12.O=C(O)C(F)(F)F [SB-731254-M],13,0,0,0,23,22,0,0,0,19
Cl.N#CCc1ccc(Nc2nccc(Nc3ccc(Oc4ccccc4)cc3)n2)cc1 [GW639905],7,0,0,0,0,0,13,0,0,0
Cc1cccc(Nc2nc(NCCN)ncc2C(N)=O)c1 [GSK1292139],0,0,0,2,2,22,0,28,35,58
COc1cc(Nc2nccc(N3CCC(NS(=O)(=O)c4ccc(NC(C)=O)cc4)CC3)n2)cc(OC)c1OC [GSK1379825],9,0,0,91.6,99.7,9,82,0,0,0
CN(C)c1ncnc2nc[nH]c12 [SKF-31736],0,13,0,0,8,1,21,5,0,8
Cc1ccc(Nc2ccnc(Nc3ccc(C)c(F)c3)n2)cc1O.Cl [GW582868],0,0,0,11,0,8,24,52,0,0
COC(=O)Nc1nc2cc(Oc3ccc(NC(=O)Nc4cccc(SC)c4)cc3)ccc2[nH]1.Cl [GW697999],85,0,0,0,0,0,0,12,0,0
Cc1ccc(O)cc1Nc1ccnc2ccc(C(C)(C)C)cc12 [GW856805],39,13,40,56,22,47,18,37,5,18
Cc1ccc(-c2ccc3occ(-c4ccc(S(C)=O)cc4)c3c2)nn1 (stereo not drawn),18,0,0,2,8,0,3,4,9,4
Cc1cccc(Nc2nc(N[C@H]3CCCC[C@H]3N)ncc2C(N)=O)c1.Cl [GSK986310],0,0,0,0,3,0,0,43,56,88
Cn1cc(-c2ccc3c(c2)CCN3C(=O)Cc2cc(F)cc(C(F)(F)F)c2)c2c(N)ncnc21 [GSK2635225],47,0,8,0,0,0,0,2,0,6
N#Cc1cnc2cc(-c3cnc(CNCCN4CCOCC4)s3)ccc2c1Nc1ccc(Oc2ccccc2)cc1 [GW664114],0,0,0,7,0,11,100,11,0,8
COc1ccc(C)c(Nc2ccnc(Nc3ccc(-c4cnc[nH]4)cc3)n2)c1.Cl [GW784041],11,0,0,0,11,58,0,0,9,0
O=C(Nc1n[nH]c2nc(-c3ccccc3O)ccc12)C1CC1 [SB-711880],0,0,0,0,17,24,30,0,0,0
CCNc1nccc(-c2c(-c3ccc(F)cc3)ncn2C2CCN(C)CC2)n1,26,0,0,0,10,0,0,6,4,30

# From article PMC5540273 (PLoS ONE, 2017)
